Here are results for twelve compounds from PubChem BioAssay.

Activity calls are given as the source filed them.

One assay concerns the target Albumin (Bos taurus) (UniProt P02769). Put plainly: compounds binding labelled BSA control protein – biochemical, small-molecule microarray, Alexa647 label, 635/667 nm fluorescence, artefact control for SMM control protein annotation, profiling panel (AID 1118).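 Note: score merges 667 nm emission intensity and signal-to-noise per printed compound spot.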 The note with it: BSA-A647 binding, fluorescence 635 nm, higher = more signal.
A short description of assay [1]: probe aXIP binding to arrayed compounds – biochemical, NeuroSMM set, 635/667 nm fluorescence, primary screen (AID 1119).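 Note: probe is the protein aXip251-270 applied at 1 µg/mL to compound-printed slides; binding of probe to printed compounds measured as 667 nm fluorescence plus signal to noise.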 Particulars: small-molecule microarray, higher = more signal, called active from +8 up or from −8 down.
Assay [2] is described as follows: probe aNOTCH3 binding on compound microarray – biochemical, small-molecule microarray, 635/667 nm fluorescence, primary screen (AID 1120).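 Note: probe is a biotin-tagged antibody raised against NOTCH3 rather than NOTCH3 protein; score merges spot fluorescence near 667 nm with spot signal to noise.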 Particulars: higher = more signal.
Assay [3] in a line: probe aNOTCH2 binding on compound microarray – biochemical, small-molecule microarray, 635/667 nm fluorescence, primary screen (AID 1121).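 Note: score merges feature fluorescence read at 667 nm with its signal to noise.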 Particulars: higher = more signal.
Assay [4] deals with Carbonic anhydrase 2 (Homo sapiens) (UniProt P00918). Put plainly: compounds binding carbonic anhydrase 2 – biochemical, small-molecule microarray, Alexa647-labelled CAII, profiling panel (AID 1122). The note with it: CAII-A647 binding fluorescence, higher = more signal.
The nature of assay [5]: COS7 lysate on small-molecule microarray, probe aHis, 635 nm (AID 1123).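 Note: z-score combines 667nm fluorescence intensity with signal-to-noise per printed compound spot.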 The note with it: COS7 cell lysate, fluorescence, higher = more signal.
Assay [6] is described as follows: probe aLAP1 signal on lysate-treated microarray – cell lysate, small-molecule microarray, COS7 lysate, primary screen (AID 1124).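 Note: lysate comes from COS7 cells expressing LAP1 and is applied at 0.3 µg/mL; score merges spot fluorescence near 667 nm with signal-to-noise over triplicate slides.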 Particulars: probe aLAP1, fluorescence, higher = more signal.
Another assay has as its system Sam68 (KHDRBS1). Put plainly: compounds binding KHDRBS1 protein – biochemical, small-molecule microarray, 635 nm fluorescence, primary screen (AID 1125).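 Note: score merges 667 nm channel intensity with signal to noise over triplicate slides.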 Particulars: higher = more signal.
Assay [7] relates to Chordin-like protein 2 (CHRDL2). Put plainly: compounds binding chordin-like 2 – biochemical, small-molecule microarray, 635 nm fluorescence, primary screen (AID 1126).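 Note: printed compound slides probed with Chrdl2 protein at 4 µg/mL for 1 h at 4 C; score merges 667 nm emission intensity with signal to noise over three replicate slides.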 The note with it: fluorescence 635 nm, higher = more signal.
In assay [8] the target is Concanavalin-A (Canavalia ensiformis) (UniProt P02866). Kind of assay: compounds binding concanavalin A lectin – biochemical, small-molecule microarray, Alexa647 label, 635 nm, artefact control for SMM control protein annotation, primary screen (AID 1127).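 Note: z combines 667 nm emission intensity with signal-to-noise across three replicate slides.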 The note with it: ConA-A647 binding fluorescence, higher = more signal.
Concanavalin-A (Canavalia ensiformis), sequence (P02866 whole entry, looked up): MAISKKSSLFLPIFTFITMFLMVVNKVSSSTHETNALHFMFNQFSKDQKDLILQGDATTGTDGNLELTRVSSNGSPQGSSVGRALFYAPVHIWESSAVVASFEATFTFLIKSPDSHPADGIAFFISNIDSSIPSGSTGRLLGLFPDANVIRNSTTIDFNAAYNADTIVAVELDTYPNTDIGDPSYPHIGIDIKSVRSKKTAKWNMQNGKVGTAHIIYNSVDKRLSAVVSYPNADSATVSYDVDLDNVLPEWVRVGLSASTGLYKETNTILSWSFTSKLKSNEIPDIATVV

Albumin (Bos taurus), sequence (P02769 whole entry, looked up): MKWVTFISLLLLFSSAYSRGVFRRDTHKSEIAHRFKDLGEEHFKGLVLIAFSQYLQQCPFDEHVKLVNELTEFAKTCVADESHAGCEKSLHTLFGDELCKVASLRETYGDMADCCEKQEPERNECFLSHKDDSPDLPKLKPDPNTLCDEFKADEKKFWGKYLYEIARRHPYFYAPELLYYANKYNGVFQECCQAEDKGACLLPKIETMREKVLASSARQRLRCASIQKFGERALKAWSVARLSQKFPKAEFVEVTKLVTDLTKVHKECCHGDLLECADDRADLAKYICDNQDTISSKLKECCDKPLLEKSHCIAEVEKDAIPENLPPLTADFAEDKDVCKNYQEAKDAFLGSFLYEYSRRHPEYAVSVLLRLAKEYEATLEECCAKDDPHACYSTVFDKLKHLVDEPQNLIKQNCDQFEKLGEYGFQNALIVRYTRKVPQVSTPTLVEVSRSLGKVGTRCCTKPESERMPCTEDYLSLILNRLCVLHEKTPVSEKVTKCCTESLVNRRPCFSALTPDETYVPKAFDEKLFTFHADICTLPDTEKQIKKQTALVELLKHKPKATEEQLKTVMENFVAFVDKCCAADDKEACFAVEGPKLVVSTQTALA

With `O=C1C[C@@](C(=O)NCC(F)(F)F)(c2ccc([N+](=O)[O-])cc2)[C@@H](c2ccc(CO)cc2)N1CC12CC3CC(CC(C3)C1)C2`, the composite z-score is -0.191 in the assay with Albumin (Bos taurus); 0.6 in assay [2]; 0.0345 in [3]; 0.502 in assay [4]; 2.17 in assay [5]; -0.0251 in [6]. For the same compound, the composite z-score in the assay with Sam68 (KHDRBS1) came out at 1.29; in assay [7], 0.297; in assay [8], 1.13. In assay [1], the composite Z-score was 1.68 (inactive).

For `C=CCN1C(=O)[C@]2(O[C@H](CCO)[C@@H]([Si](C)(C)c3ccc(OC)cc3)[C@@H]2C)c2cc(N3C(=O)COc4ccccc43)ccc21`, the composite z-score with Albumin (Bos taurus) was 0.427; in assay [2], 0.0039; in assay [3], -0.175; in assay [4], 0.418; in assay [5] it was 0.751; in assay [6], 0.78. Besides, the composite z-score in the assay with Sam68 (KHDRBS1) is 0.804; in assay [7] it was -0.153; in assay [8] it was 0.919. Also, in assay [1], the composite Z-score was 0.0421 (inactive).

For the compound `COc1ccc(NC(=O)O[C@H]2[C@@H]3OC(=O)[C@H](Cc4cccc(Br)c4)C/C=C/C[C@@H](Cc4cccc(Br)c4)C(=O)O[C@H]3[C@@H](OC)O[C@@H]2CO)cc1`, the composite z-score was found to be 0.259 in the assay with Albumin (Bos taurus); 0.111 in assay [2]; 0.683 in assay [3]; 0.507 in [4]; 0.84 in [5]; 0.782 in assay [6]. The figures for the composite z-score (with Sam68 (KHDRBS1); in assay [7]; in [8]) were 0.355, 0.145 and 0.173, respectively. In [1], the composite Z-score is 0.878 (inactive).

`COc1ccc(C#Cc2ccc3c(c2)[C@]2(C(=O)N3)[C@H](C(=O)N3CCCCCCC3)[C@H]3C(=O)O[C@H](c4ccccc4)[C@H](c4ccccc4)N3[C@@H]2c2ccc(O)cc2)cc1`: the composite z-score with Albumin (Bos taurus) was 0.796; in [2], 0.888; in [3], 0.0488; in [4], 0.594; in assay [5] it was 2.9; in [6], 1.25. For the same compound, the results for the composite z-score (in the assay on Sam68 (KHDRBS1); in [7]; in assay [8]) were 1.3, 0.573 and 0.977, respectively. The composite Z-score in assay [1] is 4.74 (inactive).

For `O=C1OCCC/C=C\[C@H]2OC34C=CCN(c5ccc6ccccc6c5)C(=O)[C@H]3N(CCCO)C(=O)[C@@H]4C12` (stereo not given in full), the composite z-score with Albumin (Bos taurus) is -0.0327; in assay [2], -0.299; in assay [3], -0.111; in assay [4], 0.94; in [5], 0.325; in assay [6], 0.452. In addition, the composite z-score in the assay with Sam68 (KHDRBS1) is 0.235; in assay [7], -1.08; in [8], -0.296. Also, the composite Z-score in assay [1] is -0.0549 (inactive).

Consider `O=C1C2C=CC(C(O)c3ccc4c(c3)OCO4)N(Nc3ccccc3)C2C(=O)N1c1ccccc1` (stereo not given), for which the composite z-score with Albumin (Bos taurus) was found to be 1.01; in [2] it was 0.345; in assay [3], 0.0247; in assay [4], 0.468; in [5], 2.43; in [6], 0.247. The composite z-score in the assay with Sam68 (KHDRBS1) is 1.29; in assay [7] it was -0.0766; in [8], 1.13. The composite Z-score in assay [1] was 0.348 (inactive).

Regarding `O=C(N1CCOCC1)[C@@]1(CCS(=O)(=O)c2ccccc2)N=C(c2ccc(OCCCO)cc2)O[C@H]1c1ccccc1`, the composite z-score with Albumin (Bos taurus) was 1.06; in assay [2] it was 0.211; in assay [3], 0.0228; in assay [4], 0.853; in [5], 3.1; in assay [6], -0.152. The composite z-score in the assay with Sam68 (KHDRBS1) was 1.31; in assay [7], -0.56; in assay [8], 1.2. The composite Z-score in [1] is 0.55 (inactive).

Turning to `CN1C(=O)C2C(C1=O)C1C=C(CCCO)C2C(C2CC2)N1Cc1cc2c(cc1Br)OCO2` (stereo not given), the composite z-score is 0.984 in the assay with Albumin (Bos taurus); 0.201 in assay [2]; -0.0097 in assay [3]; 0.756 in assay [4]; 2.63 in assay [5]; 1.25 in assay [6]. For the same compound, the composite z-score in the assay with Sam68 (KHDRBS1) was found to be 1.18; in assay [7] it was 0.0995; in [8] it was 0.738. Further, the composite Z-score in [1] was 1.32 (inactive).

Consider `C=CCNC(=O)[C@H]1[C@@H]2C(=O)O[C@@H](c3ccccc3)[C@@H](c3ccccc3)N2[C@@H](c2ccc(OCCO)cc2)[C@]12C(=O)Nc1ccc(C#CCNC(N)=O)cc12`, for which the composite z-score was 0.601 with Albumin (Bos taurus); 0.103 in assay [2]; -0.0624 in [3]; 0.587 in assay [4]; 0.261 in assay [5]; -0.113 in [6]. For the same compound, the composite z-score in the assay with Sam68 (KHDRBS1) is 1.18; in assay [7], -0.269; in [8], 1.1. For the same compound, the composite Z-score in assay [1] was -0.262 (inactive).

Consider `COc1ccc(C#Cc2ccc3c(c2)[C@]2(C(=O)N3)[C@H](c3ccc(OCCO)cc3)N3[C@H](c4ccccc4)[C@H](c4ccccc4)OC(=O)[C@H]3[C@@H]2C(=O)N2CCc3cc(OC)c(OC)cc3C2)cc1`, for which the composite z-score with Albumin (Bos taurus) was 0.0867; in [2], 0.233; in assay [3], -0.23; in assay [4], 0.438; in assay [5], 2.04; in [6] it was 0.216. In addition, the composite z-score is 1.12 with Sam68 (KHDRBS1), 0.704 in assay [7] and 1.09 in [8]. For the same compound, the composite Z-score in [1] is -0.487 (inactive).

Turning to `CN1C(=O)C2C=CC(C(O)c3ccc(F)cc3)N(NC(=O)OC(C)(C)C)C2C1=O` (stereo not given), the composite z-score in the assay with Albumin (Bos taurus) is 0.854; in assay [2], 0.0155; in [3], -0.0317; in assay [4] it was 0.695; in assay [5], 2.48; in assay [6], 0.215. Also, the results for the composite z-score (in the assay with Sam68 (KHDRBS1); in [7]; in assay [8]) were 1.03, -1.3 and 0.923, respectively. Besides, the composite Z-score in assay [1] is 0.134 (inactive).

In the case of `COCC1C2CC[C@H]3C(OCc4ccc(OC)cc4)OC[C@]4(C)[C@H]3C2=C(CN4C(=O)OC(C)(C)C)[C@H](C)C1COC` (stereo not given in full), the composite z-score was 1 with Albumin (Bos taurus); 0.249 in [2]; -0.182 in assay [3]; 0.796 in assay [4]; 2.82 in [5]; 0.534 in assay [6]. In addition, the figures for the composite z-score (with Sam68 (KHDRBS1); in assay [7]; in [8]) were 1.3, -0.355 and 1.15, respectively. Further, the composite Z-score in [1] is 0.709 (inactive).
